mHTT-CaM PPI inh – mutant huntingtin-calmodulin interaction inhibitors – biochemical, AlphaScreen, primary screen; P42858; AlphaScreen His-mHTT/GST-CaM binding, luminescence; inhibition, % at 15 µM; 190,000 compounds, 3.6% hits
Pf apPOL block – Pf-apPOL inhibitors, biochemical, fluorescence; Plasmodium falciparum apicoplast DNA polymerase (apPOL); Recombinant Pf-apPOL, molecular beacon fluorescence, 1.5 h; inhibition, % at 10 µM; 210,000 compounds, 0.25% hits; AID 1794808, 2022
Numbers stand for hits; - = inactive; . = no result given. Only a selection was taken, and hits are over-represented in it overall. Cut-off read from the data, not from the text of the source: active = inhibition above about 50%; inactive = the rest.

SMILES	mHTT-CaM PPI inh	Pf apPOL block
COc1cc(C(CCN2CCOCC2)c2c(OC)cc(OC)c3c2OC(=O)CC3c2ccc(N(C)C)cc2)cc(OC)c1OC (stereo not drawn)	73.9	-
Fc1ccc(CN2CCc3nc(Nc4ccc5c(c4)OCCO5)ncc3C2)cc1F	53	-
COc1ccc(/C(N)=N/OC(=O)COc2ccccc2OC)cc1	-	-
O=C(Nc1ccc([N+](=O)[O-])cc1)c1cnc2n(c1=O)CCS2	-	-
O=C(c1cccc(F)c1)N1CCc2nc[nH]c2C1	-	-
O=C(Cc1cccc(F)c1)N1CCC(n2nc(-c3ccsc3)ccc2=O)CC1	-	-
O=C1CSC(c2ccc(F)cc2)N1Cc1ccccc1 (stereo not drawn)	-	-
Cc1cc(C)cc(-n2c(CN3CCN(C(=O)NCC(C)C)CC3)nc3cccnc32)c1	-	-
CN(C)Cc1c(O)ccc2c(-c3ccccc3)cc(=O)oc12	-	-
Clc1ccc(CSc2ncn[nH]2)cc1Cl	-	.
COc1cccc(CC(=O)NNC(=O)NC(=O)c2ccccc2Cl)c1	.	54
CCN1c2cc(C)ccc2-n2cccc2C12CCN(C(=O)Nc1ccc(OC)cc1)CC2	56	-
O=C(CCc1ccccc1)N1N=C(c2ccc(Cl)cc2)CC1(O)C(F)(F)F (stereo not drawn)	-	-
COc1cccc(/C=C2/C(=O)N(c3ccccc3)N=C2C)c1OC	-	-
Cc1c(C(=O)Nc2ccc(N(C)C)cc2)cccc1[N+](=O)[O-]	-	-
CC(=O)C1=C(C)NC(SCC(=O)c2ccc([N+](=O)[O-])cc2)=C(C#N)C1c1ccco1 (stereo not drawn)	69	-
CC(=O)c1cccc(NS(=O)(=O)c2ccc(F)cc2)c1	-	-
NS(=O)(=O)c1ccc(NC(=O)CSc2nnc(-c3ccco3)c(-c3ccco3)n2)cc1	-	-
Cc1ccccc1Cn1nc(C)c(NC(=O)CCCn2nc(C)c([N+](=O)[O-])c2C)c1C	-	-
CC(C)CC(=O)N1CCc2c(c(C(=O)NCc3ccc(Cl)cc3)nn2C)C1	65.6	-
CCNC(=O)N1CCCC1c1nc(-c2ccccc2OC)no1 (stereo not drawn)	-	-
CC1CCCCN1S(=O)(=O)c1ccc2[nH]c(=O)cc(C(=O)NCc3ccccc3Cl)c2c1 (stereo not drawn)	63.0	-
COc1ccc(Nc2ncc3c(n2)CCN(Cc2cc(Br)cs2)C3)cc1	66.4	-
CCCN1CCN(c2ncc3c(n2)CCN(Cc2cccc(OC)c2)C3)CC1	-	-
c1ccc(CN(Cc2ccccc2)c2ccccc2)cc1	.	-
SMILES	mHTT-CaM PPI inh	Pf apPOL block
Cc1ccc(C(=O)Nc2ccc(N3CCN(C(=O)CC(C)C)CC3)nc2)cc1	-	-
O=C(Nc1nnc(C2CC2)s1)c1ccc(Oc2cc(Cl)cc(Cl)c2)o1	.	-
CCCC1=NN(c2ccccc2)C(=O)/C1=C\c1cc(Cl)c(O)c(OC)c1	66.0	-
O=[N+]([O-])c1ccc2cc(Br)c3ccccc3c2c1	.	-
COc1ccc(C(CC(=O)N2CCCC2)c2c(OC)cc(OC)c3c(-c4ccccc4)cc(=O)oc23)cc1 (stereo not drawn)	81	-
CC(=O)c1ccc(NC(=O)c2ccc3nc(-c4ccco4)c(-c4ccco4)nc3c2)cc1	100.1	-
O=C(Nc1ccc(N2CCCCC2=O)cc1)c1cccc2ccccc12	-	-
COc1cccc2sc(Nc3nc4ccc(S(C)(=O)=O)cc4s3)nc12	-	-
O=C(Nc1nccs1)c1ccc(NC(=O)c2ccccc2[N+](=O)[O-])cc1	-	-
COc1ccccc1Cc1noc(C2CN(CC(=O)Nc3nc(C)cs3)C2)n1	-	-
CC1CC(C)CN(CC(O)COCCOc2ccccc2Br)C1 (stereo not drawn)	-	-
COc1ccc(N/C(C)=C/C(=O)c2ccccc2)c(OC)c1	50.9	-
Cc1ccsc1C=C1C(=O)c2ccccc2C1=O	50	-
Cc1cccc(C)c1NC(=O)Cn1c(=O)n(-c2ccc(F)cc2F)c(=O)c2sccc21	-	-
COc1ccc(NCN2C(=O)S/C(=C\c3ccccc3OC)C2=O)cc1	52	-
COc1ccc(Cl)cc1NC(=O)C(=O)NCc1cccnc1	-	-
COc1ccc(Cl)cc1N1C(=O)C2CCCN2C1c1ccccc1Cl (stereo not drawn)	-	-
COCc1cccc(NC(=O)c2cccc(Br)c2)c1	-	54
COc1ccc(C(=O)NNS(=O)(=O)c2ccc(CNC(=O)c3ccc(Cl)cc3)s2)cc1OC1CCCC1	.	-
COc1ccc(-c2nnc(NC(=O)CN3C(=O)c4ccccc4C3=O)o2)c(OC)c1	51.6	-
Cc1ccc(C2Nc3ccccc3NC3=C2C(=O)CC(c2ccccc2Cl)C3)s1 (stereo not drawn)	-	-
O=C(NCCC1=CCCCC1)c1ccncc1	-	-
CCOC(=O)CC(=O)CSc1ccc2nnc(-c3ccccn3)n2n1	83	-
CC1=NN(c2ccccc2)C(=O)C1	.	-
Cc1ccc(C2=N/C(=C\c3ccc(N(C)C)cc3)C(=O)O2)cc1C	-	-
SMILES	mHTT-CaM PPI inh	Pf apPOL block
Clc1ccccc1C=Nc1ccc(N2CCOCC2)cc1	-	-
Cc1ccc(-c2ccc(N3CCN(S(C)(=O)=O)CC3)nn2)cc1C	-	-
CN(CC(=O)Nc1cccc([N+](=O)[O-])c1)S(=O)(=O)c1ccc(Br)cc1	-	-
NC(=O)C1CCN(CC(=O)N2N=C(c3ccc(F)cc3)CC2c2ccccc2)CC1 (stereo not drawn)	-	-
CCNC(=O)N1CCCC(c2cccc(C(=O)NCc3ccc(N(C)C)cc3)c2)C1 (stereo not drawn)	54.1	-
COc1nccnc1N1CCC(NC(=O)c2cnccn2)C1 (stereo not drawn)	-	-
O=C(c1ccc(Cl)cc1)N1CCCC2(CC(c3ccc(Cl)cc3)=CO2)C1 (stereo not drawn)	-	-
CC(=O)c1ccc(-c2ccc([C@H]3[C@@H]4C=CCC[C@@]4(C)C(=O)N3Cc3ccccc3)c(F)c2)cc1	-	-
Cc1ccc(-c2noc(CSc3nccn3-c3ccccc3)n2)cc1	-	-
O=S(=O)(c1c(F)cccc1F)N(CCc1ccc(F)cc1)C[C@@H](O)COCc1ccccc1	99.2	-
COc1ccc(NC(=O)CN(c2ccc(C)cc2)S(=O)(=O)c2ccc(F)cc2)cc1OC	-	89.7
COc1cccc(C(=O)NC(c2ccc(OC)c(OC)c2)c2cc(Cl)c3cccnc3c2O)c1 (stereo not drawn)	52.0	-
COc1ccc(C2CC(c3ccccc3)Nc3nc(N)nn32)cc1OC (stereo not drawn)	-	-
CCOC(=O)C1CCC(CNC(=O)N2CCn3c(C)ccc3C2CC)CC1 (stereo not drawn)	-	-
CCOc1cc(C)c(-c2n[nH]c(C)c2Oc2ccccc2)c(O)c1	-	-
COCCN1C(=O)C2(SCCN2C(=O)c2ccccc2)c2ccccc21 (stereo not drawn)	-	-
O=C1CC(NCCc2ccc(Cl)cc2)C(=O)N1c1ccccc1 (stereo not drawn)	-	-
Cc1cc2c(cc(C(=O)NCc3ccccn3)n2CC2CCC2)s1	57	-
Cn1cccc1/C=C1\CN(Cc2ccccc2)C/C(=C\c2cccn2C)C1=O	99.0	-
COc1ccc(Cl)cc1Nc1nc(-c2sc(N)nc2C)cs1	81.6	-
COc1ccc(Br)c(/C=C/c2ccc3cccc(O)c3n2)c1	65	-

High-throughput results (PubChem)
